Screening data from PubChem.
SIRT5 inh: SIRT5 desuccinylase inhibitors, primary screen, biochemical, fluorescence imaging, single point, set 5; NAD-dependent protein deacylase sirtuin-5, mitochondrial (Homo sapiens), Q9NXA8; Purified SirT5, succinyl-peptide AMC, trypsin-coupled fluorescence; inhibition, % at 15 µM; hit rate 1.1% among 330,000; AID 652115, 2013; in the data active = inhibition above about 15%
Target sequence (Q9NXA8 whole entry, looked up): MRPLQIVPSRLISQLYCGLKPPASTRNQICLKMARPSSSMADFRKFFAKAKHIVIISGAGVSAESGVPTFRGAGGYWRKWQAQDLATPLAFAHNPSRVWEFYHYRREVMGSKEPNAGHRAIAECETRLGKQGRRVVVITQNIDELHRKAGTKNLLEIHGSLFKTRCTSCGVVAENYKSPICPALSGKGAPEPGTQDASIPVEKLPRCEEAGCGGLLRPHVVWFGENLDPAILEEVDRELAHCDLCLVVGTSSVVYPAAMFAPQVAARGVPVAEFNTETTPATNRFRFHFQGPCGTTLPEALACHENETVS
FGF22 binding: binders of human FGF22 protein, primary screen, FGF22 synaptogenesis inhibitor project, biophysical, thermal shift, single point; recombinant FGF22 thermal shift, SYPRO orange fluorescence; percent of sucrose octasulfate shift, DMSO zero; hit rate 1.5% among 340,000; activity (Tm shift, normalised), % at 9.99 µM;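 active = mean Tm shift, scaled 0 neutral to 100 positive control, at about 1.3% or above, every replicate too, limit read from the data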
ERAP1 inh: human ERAP1 aminopeptidase inhibitors, primary screen, biochemical, single point, plate reader. Endoplasmic reticulum aminopeptidase 1 (Homo sapiens), Q9NZ08. recombinant ERAP1, Leu-AMC fluorescence, 60 min. hit rate 0.15% among 340,000. inhibition, % at 10.7 µM;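 active = mean replicate inhibition of at least 30%, or all replicates individually reaching that 30% level; inactive = mean below 30% and not every replicate reaching it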
Casp6 inh: human caspase-6 inhibitors, primary screen, biochemical, VEID-R110 fluorescence, single point, set 2; P55212; purified caspase-6, Z-VEID-R110 cleavage fluorescence; inhibition, % at 12.5 µM; hit rate 0.53% among 350,000; AID 686996, 2013;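 active = mean inhibition across replicates at least about 35%, with every replicate also reaching that limit, limit read from the data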
Target sequence (P55212 24-179 limits assumed): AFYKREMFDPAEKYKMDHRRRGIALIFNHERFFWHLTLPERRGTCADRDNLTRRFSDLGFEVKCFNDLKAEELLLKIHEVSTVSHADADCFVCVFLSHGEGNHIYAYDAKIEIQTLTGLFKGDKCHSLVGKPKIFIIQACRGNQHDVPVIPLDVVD
Target sequence (P55212 194-293 limits assumed): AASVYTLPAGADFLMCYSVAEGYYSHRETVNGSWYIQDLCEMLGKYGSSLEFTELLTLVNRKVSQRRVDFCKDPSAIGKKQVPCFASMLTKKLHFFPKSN
Hits are given with their value; 0 = inactive; - = no result shown; ! = not active in a repeat. Sampled rows, rich in hits. Any-hit rate of the full collection: about 3.1%.

SMILES | SIRT5 inh | FGF22 binding | ERAP1 inh | Casp6 inh
CCCCCCC(C)OC(=O)Nc1cccc2ccccc12 (stereo not given) | 0 | 0 | 0 | 0
CN(C)c1ccc2c(c1)[C@@H]1C[C@@H](CC(=O)NCCc3ccccc3)O[C@H](CO)[C@@H]1O2 | 0 | 0 | 0 | 0
CCNc1nc(SCC(=O)Nc2ccc(Cl)c(Cl)c2)nc(N(C)C)n1 | 0 | 44.8 | 0 | 0
O=C(O)c1cc(Nc2cc(Cl)c3nonc3c2[N+](=O)[O-])ccc1O | 0 | 1.8 | 35.8 | 49.5
CO[C@H]1CN(C)C(=O)c2cc(NS(=O)(=O)c3ccccc3Cl)ccc2OC[C@H](C)NC[C@H]1C | 0 | 0 | 0 | 0
COc1ccc(-n2c(CNC(=O)COc3ccc(Cl)cc3Cl)n[nH]c2=S)cc1 | 0 | 43 | 0 | 0
C[C@@H]1CN([C@@H](C)CO)C(=O)c2ccccc2-c2ccccc2CO[C@H]1CN(C)C(=O)CCN(C)C | 0 | 0 | 0 | 0
COc1cccc(S(=O)(=O)N2C[C@@H]3N[C@H](C2)C3c2ccc(-c3ccccc3C)cc2)c1 (stereo not given in full) | 0 | - | 0 | 37!
Cc1ccc2oc(-c3ccco3)cc(=O)c2c1 | 0 | 0 | 0 | 0
COc1ccc2c3c(n(C)c2c1)[C@@H](CO)N(C)CC31CN(S(=O)(=O)c2cn(C)cn2)C1 | - | 0 | 0 | -
C[C@@H]1CN([C@@H](C)CO)C(=O)c2cc(NC(=O)Nc3ccc(F)cc3)ccc2O[C@@H](C)CCCCO[C@@H]1CN(C)C(=O)Nc1ccc2c(c1)OCO2 | 0 | 0 | 0 | 0
COc1cccc(CC(=O)Nc2cc(S(=O)(=O)N3CCOCC3)ccc2N2CCN(C)CC2)c1 | 0 | 0 | 0 | 0
N=c1c(C(=O)NCc2ccccc2)cc2c(=O)n3ccccc3nc2n1Cc1ccco1 | 0 | - | 0 | 0
CN(C)CCCN(Cc1cc2cc3c(cc2[nH]c1=O)OCO3)C(=S)Nc1cccc(Cl)c1 | 0 | 0 | 0 | 0
COc1nc(SCC(=O)Nc2ccccc2Cl)nc(N(C)C)n1 | 0 | 0 | 0 | 0
O=C(Cc1cccc2ccccc12)NN1C(=O)CSC1=S | 0 | 43.5 | 0 | 0
COCC(=O)N1[C@H](CO)[C@H]2c3ccccc3N(C(=O)NC(C)C)C[C@H]21 | 0 | 0 | 0 | 0
C[C@H]1CCCCO[C@H](CN(C)C(=O)c2ccccc2)[C@@H](C)CN([C@@H](C)CO)C(=O)c2cc(NC(=O)Nc3ccc(C(F)(F)F)cc3)ccc2O1 | 0 | 0 | 0 | 0
CCN(CC(=O)Nc1c(F)cccc1F)C(=O)CCCOc1ccc(OC)cc1 | 0 | 0 | 0 | 0
CCOc1ccc(C(C)NC(=S)NCc2ccc(Cl)cc2)cc1 (stereo not given) | 0 | 43.3 | 0 | 0
C[C@H](CO)N1C[C@H](C)[C@H](CN(C)CC2CC2)Oc2cc(-c3ccccc3F)ccc2S1(=O)=O | 0 | 0 | 0 | 0
CCC(=O)N1CC2(C1)[C@H](c1ccccc1)[C@@H](CO)N2S(=O)(=O)Cc1ccccc1 | 0 | 0 | 0 | 0
Cn1cnc(S(=O)(=O)N2C[C@H](O)COC[C@@H]3O[C@@H](CC(=O)NCc4cc(F)cc(F)c4)CC[C@H]32)c1 | 0 | 0 | 0 | 0
Fc1cc(F)cc(NC(=S)NCCCN2CCOCC2)c1 | 0 | 43 | 0 | 0
CC1(C)NC(=O)N(CC(=O)OCC(=O)NC(=O)c2ccccc2)C1=O | 0 | 0 | 64 | 0
SMILES | SIRT5 inh | FGF22 binding | ERAP1 inh | Casp6 inh
CC(C)(C)NC(=O)CSc1nc(N)c(NC(=O)c2ccccc2F)c(=O)[nH]1 | 0 | 44 | 0 | 0
COc1cccc(C(=O)Nc2ccc3c(c2)OC[C@H](C)N(C(C)=O)C[C@H](C)[C@@H](OC)CN(C)C3=O)c1 | 0 | 0 | 0 | 0
NC(=O)CCC(=O)N1CCCC(C(=O)c2ccc3c4c(cccc24)CC3)C1 (stereo not given) | 0 | 43 | 0 | 0
CCC(=O)N1CCCCN2[C@H](C1)[C@H](c1ccc(-c3cccc(C#N)c3)cc1)[C@@H]2CO | 0 | 0 | 0 | 0
COc1ccc(S(=O)(=O)N(C)C[C@H]2Oc3ccc(NC(=O)Cn4cnnn4)cc3CC(=O)N([C@@H](C)CO)C[C@@H]2C)cc1 | 0 | 0 | 0 | 0
Cc1ccc(-c2ccc3c(c2)O[C@H](CN(C)C(=O)Nc2ccccc2)[C@H](C)CN([C@@H](C)CO)S3(=O)=O)cc1 | 0 | 0 | - | -
C[C@H]1CN([C@@H](C)CO)C(=O)c2cccc(NC(=O)C3CCOCC3)c2O[C@@H]1CN(C)S(=O)(=O)c1cccs1 | 0 | 0 | 0 | 0
Cc1ccc(-c2ccc3c(c2)O[C@@H](CN(C)C(=O)Nc2ccccc2)[C@@H](C)CN([C@@H](C)CO)S3(=O)=O)cc1 | 0 | 1.5 | - | -
CCN1/C(=C2\C(=O)N(c3ccccc3)N=C2C)C=Cc2cc(C)ccc21 | 0 | 43 | 0 | 0
COc1ccc(S(=O)(=O)N2CCOCC2)cc1C(=O)NCC(c1ccccc1)c1ccccc1 | 0 | 0 | 0 | 50
CO[C@@H]1CN(C)C(=O)c2ccc(NC(C)=O)cc2OC[C@@H](C)N(C(=O)c2cccnc2)C[C@H]1C | 0 | 0 | 0 | 0
COc1ccc(C(=O)NCc2nnc(SCC(=O)N3CCC(C)CC3)o2)cc1 | 0 | 44 | 0 | 0
C[C@H](CO)N1C[C@H](C)[C@H](CN(C)C)Oc2ncc(-c3ccccc3F)cc2C1=O | 17 | 0 | 0 | 0
CCOP(=O)(OCC)c1nc(-c2ccc(Cl)cc2)oc1NCc1ccccc1 | 0 | 43 | 0 | -
C[C@H]1CN([C@@H](C)CO)S(=O)(=O)c2ccc(C3=CCCCC3)cc2O[C@@H]1CN(C)C(=O)c1ccc(F)cc1 | 16 | 0 | 0 | 0
COc1cc(C(=O)Nc2nnc(SC)s2)c([N+](=O)[O-])cc1OC | 0 | 44 | 0 | 0
COc1ccc2[nH]c(=O)c(CN(CC3CCCO3)C(=S)Nc3ccccc3)cc2c1 (stereo not given) | 0 | 44 | 0 | 0
COc1ccc(-n2nc(C(=O)NCC(=O)NCC3COc4ccccc4O3)c3ccccc3c2=O)c(OC)c1 (stereo not given) | 0 | 44 | 0 | 0
N/C(=N\OC(=O)c1cccc2ccccc12)c1ccncc1 | 0 | 0 | 0 | 0
NC[C@@H]1O[C@H](C23CC4CC(CC(C4)C2)C3)Cc2c1ccc(O)c2O | 0 | 0 | 31.3 | 0
O=C(COC(=O)/C=C/c1ccc(S(=O)(=O)N2CCOCC2)cc1)NCc1ccc(Cl)cc1 | 25 | 0 | 0 | 0
O=C1COc2ccc(C(=O)COC(=O)CCSc3ccc(Cl)cc3)cc2N1 | 16 | - | 0 | 0
COc1cccc(NC(=O)N(C)C[C@@H]2Oc3cc(/C=C/c4ccccc4)ccc3S(=O)(=O)N([C@@H](C)CO)C[C@H]2C)c1 | 102 | 0 | 0 | 0
O=C(Nc1ccc(F)cc1)N[C@@H]1CC[C@H](CCn2cc(-c3ccc(F)cc3)nn2)O[C@@H]1CO | 0 | 0 | 0 | 0
Cc1ccc(-c2ccc3c(c2)O[C@H](CN(C)S(C)(=O)=O)[C@@H](C)CN([C@H](C)CO)S3(=O)=O)cc1 | 0 | 0 | 0 | 0
C[C@@H]1CCCCO[C@H](CN(C)S(=O)(=O)c2cccs2)[C@@H](C)CN([C@@H](C)CO)C(=O)c2cc(NC(=O)C3CCCCC3)ccc2O1 | 0 | 0 | 0 | 0
O=C(Nc1ccc2c(c1)OCO2)N[C@H]1CC[C@@H](CCNC(=O)C2CCCCC2)O[C@H]1CO | 0 | 0 | 0 | 0
C[C@H](CO)N1C[C@H](C)[C@H](CN(C)Cc2ccc(-c3ccccc3)cc2)OCc2ccccc2-c2ccccc2C1=O | 19 | 0 | 0 | 0
Nc1ccccc1-c1nnc(SCC(=O)Nc2ccccc2OC(F)F)[nH]c1=O | - | 43 | 0 | 0
